# Source: PubChem (National Center for Advancing Translational Sciences (NCATS))
# A549 viability = Nrf2 qHTS screen for inhibitors: counterscreen for cytotoxicity. A549 ARE-Fluc cells, CellTiter-Fluor viability, 18-24 h. Potency, µM (highest dose often 46 µM), for the others: top-dose activity change, negative = cytotoxicity, hits mostly inhibitors. 0.16% of 390,000 active; further: potency means the concentration at half of the fitted maximal effect; on the % scale 0 is the no-effect control and ±100 the full control effect
#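 A549 ARE-Fluc cells in 5% FBS OPTI-MEM, 5000 cells/well, rested 2 h then exposed to compounds in concentration-response for 18-24 h at 37 °C. Viability by CellTiter-Fluor fluorescence (Ex 405/Em 525) after 30 min; luciferase luminescence (BugLite, 15 min, RT) read afterwards.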
# Mito fusion act = qHTS Assay for Small Molecule Inhibitors of Mitochondrial Division or Activators of Mitochondrial Fusion; Potency, µM (series often up to 46.1 µM), inactives show at the highest dose growth rescue (activation), most hits filed as activators; 0.23% of 320,000 active; AID 485298, 2010; S. cerevisiae fusion-defective mutant growth rescue, CellTiterGlo 48 h; further: potency means the concentration at half of the fitted maximal effect; % of control where 0% means no effect; nearly all actives have a fitted effect of over 45% in size
#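 Read-out: ATP-based luminescence (CellTiterGlo, 10 min ambient) reporting growth of fusion-defective ts yeast after 48 hours at 37C on glycerol/ethanol YPEG medium in the presence of compound.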
# Nrf2 block = Nrf2 qHTS screen for inhibitors. 2.1% of 360,000 active. AID 504444, 2011. A549 ARE-Fluc reporter, luciferase luminescence, 18-24 h. Potency, µM (top dose mostly 46 µM), inactives show top-dose activity change, negative = inhibition, hits mostly inhibitors; further: potency means the concentration at half of the fitted maximal effect; on the % scale 0 is the no-effect control and ±100 the full control effect; nearly all actives have a fitted effect of over 60% in size
#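 Two sequential reads on A549 ARE_Fluc cells exposed to compound for 18-24 h: a CellTiter-Fluor fluorescence read for viability, then a luciferase luminescence read for Nrf2/ARE activity.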
# Nrf2 activator = qHTS of Nrf2 Activators. Potency, µM (titrated, usually from 46.1 µM), for the others: top-dose activation, most hits filed as activators. AREc32 ARE-luciferase reporter (MCF7-derived line), luminescence, 24 h. AID 624171, 2012. 0.31% of 410,000 active; further: potency means the concentration at half of the fitted maximal effect; % of control where 0% means no effect; nearly all actives have a fitted effect of over 65% in size
#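 ARE-driven firefly luciferase activity in AREc32 cells measured after a 24 hr compound exposure at 37 deg C, using Steady-Glo reagent and a 30 min room-temperature hold.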
# miR-21 reporter = qHTS Assay for Modulators of miRNAs and/orActivators of miR-21; 340,000 tested, under 10 active; Potency, µM (doses to about 38.3 µM), without a hit: at the highest dose activity change, positive = activation, most hits filed as activators; HeLa miR-21 FLuc reporter, luciferase, 48 h;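 further: % of control where 0% means no effect; miR-21 action dims this reporter so a rising signal means less miR-21 action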
#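 Luminescence from a firefly luciferase reporter carrying a miR-21 binding site downstream, stably expressed under a CMV promoter in HeLa cells that make miR-21 endogenously, reports miRNA modulation after 48 h compound exposure up to approximately 40uM final.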
# The depositor's hits bear a star; ? = inconclusive; / = no result given; [ ] = another dose, or the depositor's remark. The list is not random: actives were taken first. Their share in the collection is about 2.3%. The call rests on the fitted dose curve; in most records, active means well fitted curve in the direction sought with a large enough effect; inconclusive means small, poorly fitted or top-dose-only effect, or another doubt; inactive means no such curve, though single readings can be large; an effect the other way counts as inactive or inconclusive.
SMILES,A549 viability,Mito fusion act,Nrf2 block,Nrf2 activator,miR-21 reporter
O=C(CSc1nc2ccccc2n1-c1ccccc1)Nc1ncc(Cl)cc1Cl,-19%,20µM*,?,1%,?
O=c1ccc(N=Nc2ccccc2)ccc1O,16µM*,21%,?,22%,8%
CCOc1cc(-c2cc(-c3ccc(C)o3)nc(N)c2C#N)ccc1O,?,-1%,15µM*,5%,16%
CC(=O)c1c(C)[nH]c(C(=O)CN2CCN(S(=O)(=O)c3ccccc3[N+](=O)[O-])CC2)c1C,-8%,-5%,21µM*,3%,/
CNC(=O)C1CCC(Cn2c(=O)c3sccc3n(CC(=O)Nc3ccc(C)cc3C)c2=O)CC1 (stereo unspecified),3%,/,?,1%,-4%
O=C(CN1C(=O)COc2ccccc21)N1CCCc2ccccc21,?,8%,23µM*,0%,-7%
O=C(Cn1ccc2cc(S(=O)(=O)N3CCCCCC3)ccc21)NCCc1ccc(Cl)cc1,-2%,/,26µM*,6%,1%
CCCOc1nc2c(c(=O)n(C)c(=O)n2C)n1Cc1cccc2ccccc12,-11%,27%,18µM*,0%,-1%
Cc1cccc(NC(=O)C2CCN(S(=O)(=O)c3c(C)c(C)cc(C)c3C)CC2)n1,-10%,20µM*,?,0%,/
COc1cc(C(=S)N2CCC(C)CC2)ccc1O,/,-2%,18µM*,0%,-2%
CNC(=O)C1CCC(Cn2c(=O)c3sccc3n(CC(=O)NCc3ccc(F)cc3)c2=O)CC1 (stereo unspecified),-1%,/,?,0%,0%
COc1cc(C2CC(=O)Nc3c2c(=O)n(C)c2ncnn32)cc(OC)c1OC (stereo unspecified),-6%,/,-3%,0%,-11%
C=CCC[C@@H](Cc1ccc(F)cc1)C(=O)OC[C@@H](NC(=O)[C@@H](CC=C)CC(=O)N(CCO)Cc1ccccc1)c1ccccc1,?,/,23µM*,-4%,/
C[C@H]1CC2C3CCC4=CC(=O)C=C[C@]4(C)[C@@]3(Cl)[C@@H](O)C[C@]2(C)[C@@]1(O)C(=O)CO (stereo partly specified),/,-2%,/,/,/
CCOc1ccc(NS(=O)(=O)c2ccc(NC(=S)NC(=O)CC(C)C)cc2)cc1,?,?,/,4%,20%
Cc1cccnc1NC(=O)c1ccc([N+](=O)[O-])o1,-8%,0%,?,22µM*,1%
CCOc1ccc(C(=O)NCCc2csc(-c3cccc(C)c3)n2)cc1,-1%,/,/,-1%,-2%
COc1ccccc1-c1cc(C(F)(F)F)nc(S(=O)(=O)CCCC(=O)Nc2cc(OC)c(OC)c(OC)c2)n1,0%,/,-5%[9.27 µM],0%,?
COc1ccc(OCC(=O)Nc2ccc(N3CCN(C(=O)c4ccco4)CC3)cc2)cc1,-4%,-6%,?,0%,-17%
CC(=O)c1c(C)[nH]c(C(=O)C(C)Sc2nnc(NC3CC3)s2)c1C (stereo unspecified),-9%,1%,16µM*,3%,/
O=C(Cn1nnc(-c2ccc(CN3CCOCC3)cc2)n1)Nc1nc(-c2ccccc2)cs1,-1%,-1%,16µM*,2%,12%
CCOc1ccc(N2C(=O)c3[nH]nc(-c4ccc(OC)cc4)c3C2c2cccs2)cc1 (stereo unspecified),?,/,23µM*,-1%,?
Cc1cc(S(=O)(=O)Nc2cc3c(cc2NCc2ccccc2)n(C)c(=O)n3C)ccc1F,1%,/,?,13µM*,-40%
O=C(Nc1ccc(S(=O)(=O)NC2=NCCCCC2)cc1)c1cc(F)c(F)cc1Cl,-1%,0%,-22%,0%,/
Cc1ccccc1C1=CCN(c2ncc(NC(=O)c3ccc(Cl)cc3)cc2C(=O)O)CC1,5%,/,/,4%,3%
SMILES,A549 viability,Mito fusion act,Nrf2 block,Nrf2 activator,miR-21 reporter
CCCOc1cccc(NC(=O)c2c(-c3ccccc3Cl)noc2C)c1,-5%,/,?,1%,11%
COc1ccc(C2NC(=S)NC3=C2CCCC3=C2SCCS2)cc1 (stereo unspecified),-21%,-4%,?,3.2µM*,-16%
CCc1cccc(C)c1NC(=S)NCCc1c(C)[nH]c2ccc(C)cc12,-11%,5%,?,-2%,22%
O=C(N/N=C/c1ccccn1)c1cc(-c2ccc(Cl)cc2)nc2ccccc12,?,4%,9.2µM*,8%,11%
CCOc1ccc(NS(=O)(=O)c2cc(NC(=O)c3cccc(C)c3)ccc2Cl)cc1,?,22µM*,?,2%,21%
Nc1nonc1C(=O)NCCNc1ncccc1[N+](=O)[O-],?,5%,18µM*,2%,-15%
Cc1ccc(-n2nc3c(N4CCC(C(=O)NCc5ccccc5C)CC4)nnc(C)c3c2C)cc1,?,10%,?,10%,-2%
Cc1[nH]nc2c1-c1nc3ccccc3nc1C(C)(C)C2,15µM*,-1%,15µM*,0%,28%
Cc1ccc(Cl)cc1Nc1sc(C(=O)c2ccccc2)c(N)c1S(=O)(=O)c1ccccc1,5%,/,?,0%,-2%
CCOc1ccc(NS(=O)(=O)c2ccc(NC(=O)c3ccccn3)cc2)cc1,-11%,10%,15µM*,-1%,/
CC(=O)c1ccc(Nc2ccc([N+](=O)[O-])c3nonc23)cc1,?,-7%,-1%,11µM*,-23%
Cc1ccc(S(=O)(=O)N2CCOCC2)cc1C(=O)N1CCN(c2ccc(C(F)(F)F)cn2)CC1,0%,/,26µM*,4%,/
CCCS(=O)(=O)N1CCN(c2cc3c(cc2[N+](=O)[O-])n(C)c(=O)n3C)CC1,-13%,6%,12µM*,4%,7%
O=C(NCc1ccc(F)cc1)C1CCCCN1S(=O)(=O)c1ccc(F)cc1 (stereo unspecified),2%,/,21%,4%,-1%
C#CC(C)(C)NS(=O)(=O)c1cc(-c2nnc(Nc3ccc(C)cc3)c3ccccc23)ccc1C,?,/,?,7%,29%
